Data as given in PubChem BioAssay (NCI).
The panel holds about 83,000 compounds, 20% with a hit somewhere; the sample as a whole holds those more often.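 Treatment: one concentration, 48 hours, 96-well format. Scoring: percent growth, with anything below 10 considered active.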 Values without a mark were called inactive. Calls of active or inactive are those of the source.

Columns and labels:
Assay in all cases: NCI-60 one-dose screen, 48 h (100 = growth as untreated, 0 = no growth, -100 = all killed)
[1] = test system: SR leukemia; details: 10 µM unless noted
[2] = test system: RPMI-8226 leukemia; details: 10 µM
[3] = test system: OVCAR-8 ovarian; details: 10 µM unless noted
[4] = test system: OVCAR-5 ovarian; details: 10 µM unless noted
[5] = test system: OVCAR-4 ovarian; details: 10 µM unless noted
[6] = test system: SK-OV-3 ovarian; details: 10 µM
[7] = test system: IGROV1 ovarian; details: 10 µM unless noted
[8] = test system: OVCAR-3 ovarian; details: 10 µM unless noted
[9] = test system: HS 578T breast; details: 10 µM unless noted
[10] = test system: NCI/ADR-RES ovarian; details: 10 µM unless noted
[11] = test system: T-47D breast; details: 10 µM
[12] = test system: BT-549 breast; details: 10 µM unless noted
[13] = test system: MDA-MB-435 melanoma; details: 10 µM unless noted
[14] = test system: SW-620 colon; details: 10 µM unless noted
[15] = test system: MCF7 breast; details: 10 µM unless noted
[16] = test system: HCT-116 colon; details: 10 µM unless noted
[17] = test system: HCC-2998 colon; details: 10 µM unless noted
[18] = test system: KM12 colon; details: 10 µM unless noted

Row | Compound | growth [1] | growth [2] | growth [3] | growth [4] | growth [5] | growth [6] | growth [7] | growth [8] | growth [9] | growth [10] | growth [11] | growth [12] | growth [13] | growth [14] | growth [15] | growth [16] | growth [17] | growth [18]
1 | O=C1/C(=C/c2ccc(Oc3ccccc3)cc2)N=C(c2ccccc2)N1CCc1cccs1 | 81% | 69.7% | 88.6% | 109% | 78% | 106% | 71.5% | 106% | 58.7% | 83.9% | 83.9% | 74.9% | 89.7% | 80.1% | 81.8% | 57.1% | 96.6% | 97.6%
2 | Cn1c2c(cc(S(=O)(=O)c3ccccc3)c1=O)CCc1c-2cnn1-c1cccc(Cl)c1 | 77.6% | 82.6% | 88.8% | 93% | 60.9% | 86.8% | 97.5% | 98.1% | 92% | 90.6% | 64.4% | 92.4% | 87.9% | 110% | 90.4% | 88.2% | 111% | 101%
3 | Nc1cc(Br)c(-c2nnc(CCC(=O)c3nc4ccccc4[nH]3)o2)c(Br)c1 | 18.5% | 79.6% | 95.2% | 97.2% | 82.4% | 81.8% | 76.8% | 49.1% | 99.6% | 89.6% | 72.6% | 40.6% | 5.71% (active) | 72.1% | 18.9% | 53.3% | 78% | 69%
4 | COc1cc(CNCCN2C(=O)c3ccc4c5c(ccc(c35)C2=O)C(=O)N(CCNCc2cc(OC)c(OC)c(OC)c2)C4=O)cc(OC)c1OC | 0.859% (active) | -25.5% (active) | -47.3% (active) | -78.7% (active) | -70.9% (active) | -96.9% (active) | -53.5% (active) | -99.1% (active) | -60.7% (active) | -20.2% (active) | -56.2% (active) | -93.8% (active) | -63.4% (active) | -87.3% (active) | -59.4% (active) | -99.7% (active) | -100% (active) | -92.5% (active)
5 | Cn1c2c(cc(S(=O)(=O)c3ccccc3)c1=O)CCc1c-2cnn1-c1ccccc1Cl | 80.2% | 91.7% | 88.6% | 96.5% | 101% | 88.7% | 107% | 110% | 117% | 113% | 68% | 101% | 100% | 116% | 96.2% | 109% | 118% | 112%
6 | COc1cc(C(F)(F)F)ccc1-c1cc(-c2ccc(F)cc2)n[nH]1 | 107% | 67.5% | 84.7% | 88.7% | 71.2% | 104% | 80.6% | 91.9% | 96.3% | 91.5% | 62.7% | 106% | 96% | 98.3% | 50.4% | 82.2% | 108% | 88.1%
7 | Cc1nn(-c2ccccc2)c2nc3nc4c(c(N)c3c(-c3ccc(Cl)cc3)c12)CCCC4 | -15.3% (active) | 93% | 92.6% | 96.3% | 109% | 101% | 104% | 114% | 105% | 106% | 108% | 113% | 97% | 79.5% | 97.8% | 80.2% | 113% | 105%
8 | Cn1c(=O)c(S(=O)(=O)c2ccccc2)cc2ccc3c(cnn3-c3ccc(Cl)cc3)c21 | 79% | 75.9% | 60.9% | 94.3% | 39.1% | 69.7% | 96% | 94.5% | 69.3% | 81.5% | 50.5% | 66.1% | 80.8% | 90.5% | 99.8% | 63.5% | 93.4% | 89.3%
9 | Nc1nc(N)c(N=Nc2c(Br)cc(S(N)(=O)=O)cc2Br)c(N)n1 | 34.5% | 106% | 98.4% | 109% | 124% | 108% | 105% | 73.1% | 95.1% | 107% | 88.6% | 100% | 48.3% | 98% | 68.6% | 103% | 100% | 61.3%
10 | NS(=O)(=O)c1cc(Br)c2c(c1)S(=O)(=O)NCN2 | 88% | 106% | 103% | 112% | 120% | 115% | 115% | 99.3% | 110% | 135% | 102% | 108% | 105% | 109% | 97.4% | 108% |  | 96.9%
11 | COc1ccc(-n2c(SCc3cc(OC)c(OC)c(OC)c3)nc3ccc(C)cc3c2=O)c(OC)c1 | 7.68% (active) | -4.23% (active) | 45.6% | 43.2% | 57.4% | 45.3% | 35.7% | -4.61% (active) | 6.73% (active) | 1.42% (active) | 33.1% | 32.1% | -55% (active) | 21% | 15.5% | 18.1% | 45.5% | 18.1%
12 | COc1ccc(C2SC(C)C(=O)N2CCc2cccs2)cc1OC (configuration not stated) | 63.8% | 68.8% | 85.1% | 104% | 62.8% | 102% | 79.6% | 95.3% | 95.4% | 86.1% | 52.9% | 76% | 98.3% | 102% | 86.3% | 78.4% | 84% | 96.3%
13 | COc1ccc(-c2csc3c2-n2cccc2C3=O)cc1O | -6.8% (active) | -19.8% (active) | 5.09% (active) | 84.5% | 37.4% | 1.75% (active) | 20.3% | -38.7% (active) | 32.7% | -25.4% (active) | 79.6% | -26.2% (active) | -57.1% (active) | 20.2% | 5.97% (active) | -9.12% (active) |  | -2.75% (active)
14 | COC1(OC)C2(Cl)C=C(c3ccccc3)C1(Cl)C(Cl)=C2Cl (configuration not stated) | 83.9% | 92.4% | 93.8% | 101% | 88.6% | 90.3% | 90% | 107% | 116% | 98.9% | 95.6% | 88.2% | 95.7% | 115% | 99.2% | 79.3% | 99.8% | 109%
15 | CCCCCn1c(=N)n(CC(O)COc2cccc(C)c2)c2ccccc21 (configuration not stated) | 2.12% (active) | -10.8% (active) | 20.9% | 61.7% | 6.79% (active) | 13.1% | 28.1% | 7.4% (active) | -0.161% (active) | 3.77% (active) | -0.186% (active) | -16.9% (active) | 6.94% (active) | 10.8% | 7.34% (active) | 11% |  | 6.37% (active)
16 | COc1ccc(Sc2ccc3[nH]c(=O)nc(N)c3c2)cc1 | 87.1% | 104% | 98% | 100% | 99.7% | 104% | 109% | 115% | 106% | 103% | 94.3% | 98.9% | 99.8% | 101% | 100% | 99.9% |  | 108%
17 | COc1cc(/C=C2\C(=O)N(c3c(Cl)cccc3Cl)c3ccccc32)cc(OC)c1O | 3.84% (active) | 12.5% | 33.1% | 89.8% | 53.6% | 53.7% | 6.56% (active) | 46% | 39.8% | 38.7% | 51.8% | 33.4% | 35.2% | 31.4% | 25.3% | 15.7% | 44.6% | 28.4%
